# Screening data from PubChem.
# TEAD-YAP inh: TEAD-YAP interaction inhibition; HEK-TIYL cells, TEAD-Gal4/YAP UAS-luciferase luminescence; inhibition, % at 9.12 µM; 640,000 compounds, 1.4% hits; in the data active means inhibition above about 32%;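 further: 0% = median of test compound wells and 100% = reference inhibitor wells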
# GPR151 activ: human GPR151 activation. activation, % at 11.2 µM. 650,000 compounds, 1% hits. PathHunter beta-arrestin GPR151 cells, luminescence. Q8TDV0; in the data active means activation above about 4.9%;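 further: 0% = median of compound wells and 100% = cells with positive control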
# FBW7 act: human FBW7 E3 ligase activation, primary screen. Q969H0. AlphaScreen FBW7–phospho-cyclin E peptide binding, activator screen. normalized activity (activation), % at 26.1 µM. 650,000 compounds, 0.13% hits; in the data active means normalized activity above about 1.9%;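 further: purified mutant Fbw7 with reduced substrate affinity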
# MITF inh: inhibitors of human MITF; inhibition, % at 2.6 µM; AlphaScreen MITF homodimerization, bead proximity signal; 650,000 compounds, 0.91% hits; O75030; in the data active means inhibition above about 50%;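 further: 0% = vehicle wells with protein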
# Target sequence (O75030 whole entry, looked up): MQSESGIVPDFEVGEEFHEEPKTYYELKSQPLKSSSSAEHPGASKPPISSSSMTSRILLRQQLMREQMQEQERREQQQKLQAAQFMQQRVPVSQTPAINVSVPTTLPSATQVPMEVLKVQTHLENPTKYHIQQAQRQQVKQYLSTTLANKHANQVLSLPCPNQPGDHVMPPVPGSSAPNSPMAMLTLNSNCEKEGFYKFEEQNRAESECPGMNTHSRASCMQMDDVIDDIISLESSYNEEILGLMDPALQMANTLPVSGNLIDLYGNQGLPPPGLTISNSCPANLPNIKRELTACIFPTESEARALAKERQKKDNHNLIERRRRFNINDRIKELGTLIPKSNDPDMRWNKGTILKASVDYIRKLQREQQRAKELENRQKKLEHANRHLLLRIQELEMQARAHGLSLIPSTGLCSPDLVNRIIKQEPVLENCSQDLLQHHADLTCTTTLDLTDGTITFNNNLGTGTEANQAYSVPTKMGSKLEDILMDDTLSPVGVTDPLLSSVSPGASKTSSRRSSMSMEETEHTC
# Starred values were filed as active, the others as inactive; ! = not active in a repeat. The list is not random: actives were taken first. Their share in the collection is about 3.5%.
SMILES,TEAD-YAP inh,GPR151 activ,FBW7 act,MITF inh
O=C1NC(=S)NC(=O)C1=Cc1cc2c(c([N+](=O)[O-])c1)OCO2,3.1,-0.9,-0.7,26.3
c1ccc(N2CCN(c3nc(NCCN4CCOCC4)c4ncn(-c5ccsc5)c4n3)CC2)nc1,57.4*,-2.5,0.2,22.7
Cc1ccnc(NC(=S)NC(=O)c2ccc(Cl)cc2)c1,-56.2,-1.3,0.1,5.5
COc1ccc(NC(=O)/C(Cl)=C\c2ccccc2)cc1,45.1*,-2.4,0.2,22.9
C/C(=N\N=C(N)N)c1ccc(N2CCOCC2)cc1,51.8*,0.3,-0.1,-6.5
Cc1nc(N=Nc2cc(S(=O)(=O)O)c3cc([N+](=O)[O-])cc(S(=O)(=O)O)c3c2)c(COP(=O)(O)O)c(C=O)c1O,-12.1,-1.3,-0.2,77.2*!
CC(=O)c1ccc(N=c2oc3cc(O)ccc3cc2C(N)=O)cc1,60.3*,-2.5,-0.1,-4.7
CCCNc1nc(N2CCc3ccccc3C2)nc2c1ncn2-c1ccsc1,-26.1,-0.4,0.0,21.8
Cc1cccc(-c2nc(N3CCN(c4ccc([N+](=O)[O-])cc4)CC3)c3ccccc3n2)c1,6.0,-0.7,-0.2,-14.6
COc1cccc(NC(=O)c2ccc(-c3cccc(OC)c3)nc2N2CCOCC2)c1,-12.9,1.3,0.0,15.4
c1ccc(-c2nc(NCCN3CCOCC3)c3ncn(-c4ccsc4)c3n2)cc1,33.3*,0.6,0.0,5.0
COc1ccc(-c2nc(NCCc3ccc(O)cc3)c3ncn(C(C)C)c3n2)cc1,61.4*,-1.1,0.3,18.1
O=C1NC(=O)N(c2ccc3ccccc3c2)C(=O)/C1=C\c1ccc(N2CCOCC2)cc1,-1.0,-2.9,0.5,4.2
COc1ccccc1N1CCN(c2ncnc3c2cnn3-c2ccc(C)cc2C)CC1,58.5*,-0.1,-0.2,5.0
OCCCNc1ccc2ncc(-c3ccccc3)n2n1,43.2*,0.2,-0.2,9.3
CCC(=O)N(CCO)Cc1cc2cc(C)ccc2[nH]c1=O,3.9,0.1,0.1,7.1
CCOc1ccccc1NC(=O)CN1C(=O)c2ccccc2C1=O,5.2,2.9,0.1,0.6
CCOC(=O)c1ccccc1NC(=O)CN1C(=O)C(C)N(c2ccc(C)cc2)C1=O (stereo unspecified),45.8*,0.2,0.0,7.1
Cc1ccc(N2C(=O)c3cccc(N)c3C2=O)c(C)c1,33.2*,0.7,0.0,-7.4
O=C(NCc1ccccc1)c1csc(-c2ccccc2)n1,-4.0,0.4,0.0,-4.6
COc1ccc(-c2cc(-c3cc(OC)ccc3O)[nH]n2)cc1,-45.7,0.1,-0.7,12.2
CCCCN(CC)C(=O)c1ccc(C)c([N+](=O)[O-])c1,13.2,0.1,0.0,7.8
COCCOC(=O)c1[nH]c2c(c1C)C(=O)CC(c1ccccc1)C2 (stereo unspecified),49.0*,0.3,0.0,3.3
O=C1CC(N2CCN(c3ccc(Cl)cc3)CC2)C(=O)N1c1cccc(Br)c1 (stereo unspecified),6.3,1.7,0.0,12.0
COc1ccc(CN2CCN(C(=O)CC(C)C)CC2)c(OC)c1OC,7.4,-0.2,0.0,39.9
SMILES,TEAD-YAP inh,GPR151 activ,FBW7 act,MITF inh
COc1cccc(NC(=O)c2ccc(F)c(S(=O)(=O)N(C)Cc3ccccc3)c2)c1,-3.9,2.3,0.0,-6.0
CCCC1=NN2C(=N)/C(=C/c3ccc(OCCOc4ccccc4OC)c(OC)c3)C(=O)N=C2S1,6.0,-0.7,-0.1,-3.9
CCCNC(=O)Cn1cnc2sc(C(=O)N3CCCc4ccccc43)c(C)c2c1=O,-15.6,-0.2,0.3,14.2
Oc1ccc(CCNc2ccnc(Nc3ccc(N4CCOCC4)cc3)n2)cc1,44.5*,2.6,-0.1,8.5
COc1ccc2ccccc2c1/C=C1\SC(=Nc2ccc(C)cc2)NC1=O,53.2*,-1.1,0.0,-2.9
S=c1cc(-c2ccccc2)oc2c1CCCC2,-7.9,1.4,0.0,3.0
COc1ccc(-c2cc(=O)c3cc(O)ccc3o2)cc1,43.1*,-2.8,0.5,8.8
CCOc1cccc(/C=N/NC(=O)c2ccccc2O)c1O,88.0*,-7.6,-1.0,41.0
